Data from the supplement of paper PMC6555819.

Assays:
Assay in all cases: PBM binding z-score (relative to random genomic background probes); higher = stronger binding; sequences stand for … in GC…GCGATTGACAGCGTAGAATGAAGG
[1] = system: FXR:RXRa (NR concentration 270 nM, RXRa partner concentration 90 nM)
Procedure, shortened: (§1)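 Custom Agilent 4×180K protein-binding microarrays carried double-stranded probes. Their 34-nt variable regions held direct-repeat seeds, single-nucleotide variants, half-site ablations and random human genomic background sequences. Arrays were incubated 1 h with ligand-free nuclear receptor dimers in PBS pH 7.4, 2% milk, 0.02% Triton X-100, 1 mM DTT, 0.2 mg/mL BSA and 0.4 mg/ml salmon testes DNA. Antibodies against each partner (one per run) detected binding, and scanned fluorescence was regression-normalized. Binding z-scores use random background probes as reference.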

[2] = system: LXRa:RXRa (NR concentration 270 nM, RXRa partner concentration 90 nM)
Procedure, shortened: as §1

[3] = system: LXRa homodimer (NR concentration 270 nM)
Procedure, shortened: as §1

[4] = system: LXRb:RXRa (NR concentration 270 nM, RXRa partner concentration 90 nM)
Procedure, shortened: as §1

[5] = system: LXRb homodimer (NR concentration 270 nM)
Procedure, shortened: as §1

[6] = system: PPARa:RXRa (NR concentration 270 nM, RXRa partner concentration 90 nM)
Procedure, shortened: as §1

[7] = system: PPARg:RXRa (NR concentration 180 nM, RXRa partner concentration 90 nM)
Procedure, shortened: as §1

[8] = system: PPARg:RXRa 270nM:90nM, anti-RXR (NR concentration 270 nM, RXRa partner concentration 90 nM)
Procedure, shortened: as §1

[9] = system: PPARg:RXRa 30nM:10nM, anti-RXR (NR concentration 30 nM, RXRa partner concentration 10 nM)
Procedure, shortened: as §1

[10] = system: PPARg:RXRa 90nM:30nM, anti-RXR (NR concentration 90 nM, RXRa partner concentration 30 nM)
Procedure, shortened: as §1

[11] = system: PPARg:RXRa DBDmut IVT, anti-RXR (DBD mutation: RXRa K156A/R161A, NR concentration 270 nM, RXRa partner concentration 90 nM)
Procedure, shortened: as §1

[12] = system: PPARg:RXRa IVT, anti-PPARg (NR concentration 270 nM, RXRa partner concentration 90 nM)
Procedure, shortened: as §1

[13] = system: PPARg DBDmut:RXRa IVT, anti-PPARg (DBD mutation: PPARg1 K132A/R137A, NR concentration 270 nM, RXRa partner concentration 90 nM)
Procedure, shortened: as §1

[14] = system: PPARg DBDmut IVT, anti-PPARg (DBD mutation: PPARg1 K132A/R137A, NR concentration 270 nM)
Procedure, shortened: as §1

[15] = system: PPARg homodimer (NR concentration 180 nM)
Procedure, shortened: as §1

[16] = system: PXR:RXRa (NR concentration 270 nM, RXRa partner concentration 90 nM)
Procedure, shortened: as §1

[17] = system: PXR homodimer (NR concentration 270 nM)
Procedure, shortened: as §1

[18] = system: RARa:RXR (NR concentration 270 nM, RXRa partner concentration 90 nM)
Procedure, shortened: as §1

[19] = system: RARa homodimer (NR concentration 270 nM)
Procedure, shortened: as §1

[20] = system: RARb:RXRa (NR concentration 270 nM, RXRa partner concentration 90 nM)
Procedure, shortened: as §1

Sequence	PBM binding z-score [1]	PBM binding z-score [2]	PBM binding z-score [3]	PBM binding z-score [4]	PBM binding z-score [5]	PBM binding z-score [6]	PBM binding z-score [7]	PBM binding z-score [8]	PBM binding z-score [9]	PBM binding z-score [10]	PBM binding z-score [11]	PBM binding z-score [12]	PBM binding z-score [13]	PBM binding z-score [14]	PBM binding z-score [15]	PBM binding z-score [16]	PBM binding z-score [17]	PBM binding z-score [18]	PBM binding z-score [19]	PBM binding z-score [20]
CAAACTAGGTCAAGAGGTCACAGTCCGCTTCCCG	6.79	5.84	4.4	4.97	1.01	6.61	10.2	8.35	7.25	8.69	8.51	8.53	3.61	2.62	6.23	5.99	1.56	7.64	2.8	5.67
ATCGAAAGGTCGTGAGGCGAGTATACAGAAAGGC	5.83	4.11	0.273	3.21	0.391	5.07	3.85	4.18	1.56	2.61	0.466	1.91	1.82	1	1.5	2.96	0.0504	3.69	0.41	4.1
GGAACGAGGGTAAAGTTGATAGCATCTGTCGACG	0.472	0.494	-0.531	0.361	-0.696	3.37	5.63	6.72	4.9	7.39	2.48	2.91	0.376	-0.666	0.544	0.0856	-0.214	0.287	-0.126	0.952
CGTCCAAGGTCAATGCTAGGTCAGTGCAAGCATT	6.7	5.58	2.83	4.07	0.975	4.94	3.6	4.26	0.996	3.23	3.46	3.77	-0.816	-0.276	4.69	4.69	1.57	5.52	1.48	5.25
ATCTCTAGGTAACCGAGTTCAGTGAATGCCGAAC	0.422	0.883	1.08	0.706	0.377	1.44	0.672	1.1	-0.103	0.724	3.51	2.9	0.719	0.977	0.0322	2.93	2.94	1.04	0.216	0.826
CCTACTGGGCCATTCCGAGGTCATTGATCATATG	2.71	3.36	4.85	3.28	0.27	3.5	1.58	2.59	0.281	1.54	4.18	4.34	0.312	-0.485	1.24	4.4	4.22	3.88	0.0189	2.63
CCGACTGGGGAAAGGTTACCATAACGCACAGCCA	0.564	1.86	0.0866	1.75	-0.554	2.76	2.69	3.64	1.61	3.26	0.181	0.852	-0.712	-0.726	1.01	1.26	0.0491	1.9	0.439	1.74
AGAACGAGGGCAATGAGTTGATTGCACGGGTGGC	0.165	0.157	-0.593	-0.398	-0.715	1.23	1.15	0.624	-0.179	0.252	3.14	2.43	0.337	-0.0138	-0.0601	1.65	6.35	0.166	-0.231	1.89
